The full data set covers some 7,900 targets. This sample favours those with a hit. About 0.6% of all pairs of compound and target were hits.
compound: C#Cc1cccc(Nc2ncnc3cc(OCCOC)c(OCCOC)cc23)c1 [erlotinib]; experiment: log2 fold change, soluble protein after heating vs DMSO (PISA); higher = thermal stabilisation; K562 cells, 10 uM, 30 min; active = over 0.2 and 3.5 SD of the protein, either way, in both replicates (recomputed)
In short: (§1)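 K562 cells (2×10^6 cells/mL) were treated with 10 μM compound for 30 min, and aliquots were heated for 3 min over 48°C-58°C. Pooled aliquots were extracted in PBS with 0.5% NP-40 at 4°C, and the supernatant after 21,000xg for 90 min was measured by TMTpro 16plex LC-MS/MS with channel sums equalised. Reported thermal stability, relative to control samples and from duplicates, is a log2 fold change.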

Chain of UniProt P17844 (P17844 whole entry, looked up): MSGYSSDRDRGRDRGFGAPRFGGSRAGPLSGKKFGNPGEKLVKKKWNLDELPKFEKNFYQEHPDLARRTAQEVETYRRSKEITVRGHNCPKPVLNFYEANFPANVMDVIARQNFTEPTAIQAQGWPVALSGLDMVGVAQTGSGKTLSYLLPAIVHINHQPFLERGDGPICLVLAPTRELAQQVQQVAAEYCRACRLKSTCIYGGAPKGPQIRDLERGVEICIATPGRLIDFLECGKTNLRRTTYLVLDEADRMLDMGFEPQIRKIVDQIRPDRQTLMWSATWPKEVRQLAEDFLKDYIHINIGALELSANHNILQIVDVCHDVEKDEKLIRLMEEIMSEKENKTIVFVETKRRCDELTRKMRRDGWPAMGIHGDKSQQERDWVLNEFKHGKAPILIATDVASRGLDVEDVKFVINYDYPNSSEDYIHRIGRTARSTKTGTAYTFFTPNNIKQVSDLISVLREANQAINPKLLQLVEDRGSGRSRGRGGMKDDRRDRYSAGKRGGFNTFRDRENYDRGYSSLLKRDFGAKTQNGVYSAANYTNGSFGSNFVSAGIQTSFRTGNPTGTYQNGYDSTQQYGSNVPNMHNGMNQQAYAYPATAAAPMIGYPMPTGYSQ
Chain of UniProt O75477 (O75477 whole entry, looked up): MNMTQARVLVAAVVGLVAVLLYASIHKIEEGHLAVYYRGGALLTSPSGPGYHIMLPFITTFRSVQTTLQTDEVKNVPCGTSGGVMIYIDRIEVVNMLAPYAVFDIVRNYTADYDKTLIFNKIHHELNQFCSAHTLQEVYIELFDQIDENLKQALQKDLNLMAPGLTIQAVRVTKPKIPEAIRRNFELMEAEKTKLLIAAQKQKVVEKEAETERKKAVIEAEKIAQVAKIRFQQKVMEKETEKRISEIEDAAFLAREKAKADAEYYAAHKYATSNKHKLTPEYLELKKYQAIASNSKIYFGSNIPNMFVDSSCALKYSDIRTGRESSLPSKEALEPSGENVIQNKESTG
Chain of UniProt O60573 (O60573 whole entry, looked up): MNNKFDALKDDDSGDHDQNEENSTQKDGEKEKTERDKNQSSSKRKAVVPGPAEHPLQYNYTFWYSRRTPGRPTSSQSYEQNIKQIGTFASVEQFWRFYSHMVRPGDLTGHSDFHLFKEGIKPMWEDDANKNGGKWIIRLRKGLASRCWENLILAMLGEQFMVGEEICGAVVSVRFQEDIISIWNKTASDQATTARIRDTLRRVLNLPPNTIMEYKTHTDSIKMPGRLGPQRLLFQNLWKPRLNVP
Chain of UniProt P60842 (P60842 whole entry, looked up): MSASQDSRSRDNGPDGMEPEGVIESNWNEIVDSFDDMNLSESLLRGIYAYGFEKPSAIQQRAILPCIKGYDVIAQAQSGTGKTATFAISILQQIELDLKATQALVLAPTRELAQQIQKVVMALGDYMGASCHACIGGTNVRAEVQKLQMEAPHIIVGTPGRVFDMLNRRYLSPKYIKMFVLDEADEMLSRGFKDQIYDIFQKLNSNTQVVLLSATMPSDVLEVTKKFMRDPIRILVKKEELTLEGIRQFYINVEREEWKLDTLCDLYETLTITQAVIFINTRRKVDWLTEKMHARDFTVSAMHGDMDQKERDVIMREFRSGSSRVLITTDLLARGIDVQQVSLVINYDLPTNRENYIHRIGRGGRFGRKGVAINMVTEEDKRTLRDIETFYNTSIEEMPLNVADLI
Chain of UniProt Q15075 (Q15075 whole entry, looked up): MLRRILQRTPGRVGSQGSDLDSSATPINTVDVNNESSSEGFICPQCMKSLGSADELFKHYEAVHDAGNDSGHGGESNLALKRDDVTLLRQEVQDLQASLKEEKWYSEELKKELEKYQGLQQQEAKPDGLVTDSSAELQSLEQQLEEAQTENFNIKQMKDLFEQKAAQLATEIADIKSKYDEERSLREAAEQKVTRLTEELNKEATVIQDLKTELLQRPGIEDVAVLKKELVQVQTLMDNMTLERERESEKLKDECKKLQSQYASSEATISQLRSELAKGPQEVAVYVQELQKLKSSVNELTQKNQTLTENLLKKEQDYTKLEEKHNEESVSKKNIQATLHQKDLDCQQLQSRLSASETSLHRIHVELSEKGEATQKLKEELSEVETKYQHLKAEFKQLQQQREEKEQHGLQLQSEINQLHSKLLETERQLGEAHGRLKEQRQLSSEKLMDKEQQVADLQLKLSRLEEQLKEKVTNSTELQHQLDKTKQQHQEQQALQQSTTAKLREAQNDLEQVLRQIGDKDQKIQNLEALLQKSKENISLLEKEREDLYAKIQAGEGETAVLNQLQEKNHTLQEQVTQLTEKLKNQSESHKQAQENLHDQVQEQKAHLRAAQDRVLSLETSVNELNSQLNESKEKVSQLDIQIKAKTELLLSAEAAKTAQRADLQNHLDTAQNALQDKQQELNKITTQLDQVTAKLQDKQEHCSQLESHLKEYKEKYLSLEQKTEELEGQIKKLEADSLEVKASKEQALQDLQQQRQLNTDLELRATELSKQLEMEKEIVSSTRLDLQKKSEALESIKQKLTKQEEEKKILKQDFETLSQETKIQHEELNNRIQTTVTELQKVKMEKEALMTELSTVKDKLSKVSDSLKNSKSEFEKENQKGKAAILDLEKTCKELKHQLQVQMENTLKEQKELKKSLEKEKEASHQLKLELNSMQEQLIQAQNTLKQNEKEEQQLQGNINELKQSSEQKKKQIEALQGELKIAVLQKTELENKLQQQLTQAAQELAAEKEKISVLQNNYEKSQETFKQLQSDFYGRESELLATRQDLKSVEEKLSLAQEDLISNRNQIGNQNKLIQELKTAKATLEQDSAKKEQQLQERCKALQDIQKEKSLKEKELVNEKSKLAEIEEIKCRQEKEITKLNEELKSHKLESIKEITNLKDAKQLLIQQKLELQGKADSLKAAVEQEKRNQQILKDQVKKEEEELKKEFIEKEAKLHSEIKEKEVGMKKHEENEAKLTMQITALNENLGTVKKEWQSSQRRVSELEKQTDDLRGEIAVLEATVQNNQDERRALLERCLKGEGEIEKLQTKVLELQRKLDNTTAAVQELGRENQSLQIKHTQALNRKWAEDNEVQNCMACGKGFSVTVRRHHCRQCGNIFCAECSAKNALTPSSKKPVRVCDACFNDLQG
Chain of UniProt Q13011 (Q13011 whole entry, looked up): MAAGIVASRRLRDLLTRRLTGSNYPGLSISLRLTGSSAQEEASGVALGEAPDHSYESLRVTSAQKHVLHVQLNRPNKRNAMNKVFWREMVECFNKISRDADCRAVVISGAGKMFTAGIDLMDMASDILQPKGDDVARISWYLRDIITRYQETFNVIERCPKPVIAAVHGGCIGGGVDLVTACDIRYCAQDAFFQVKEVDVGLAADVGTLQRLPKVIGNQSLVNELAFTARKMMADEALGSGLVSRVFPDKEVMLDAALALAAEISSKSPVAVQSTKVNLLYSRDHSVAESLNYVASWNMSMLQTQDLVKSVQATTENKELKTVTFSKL
Chain of UniProt P29692 (P29692 whole entry, looked up): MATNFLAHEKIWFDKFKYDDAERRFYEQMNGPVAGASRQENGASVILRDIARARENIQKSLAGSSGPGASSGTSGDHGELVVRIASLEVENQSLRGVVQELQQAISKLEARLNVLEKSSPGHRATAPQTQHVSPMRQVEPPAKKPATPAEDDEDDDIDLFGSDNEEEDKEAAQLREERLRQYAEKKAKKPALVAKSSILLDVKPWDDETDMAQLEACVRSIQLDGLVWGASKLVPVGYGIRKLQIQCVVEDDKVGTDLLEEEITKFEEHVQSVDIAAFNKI
Chain of UniProt Q96DA6 (Q96DA6 whole entry, looked up): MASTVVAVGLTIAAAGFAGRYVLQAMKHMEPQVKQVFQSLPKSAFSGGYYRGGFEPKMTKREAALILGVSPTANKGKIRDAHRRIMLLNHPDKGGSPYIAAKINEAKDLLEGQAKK
Chain of UniProt Q58WW2 (Q58WW2 whole entry, looked up): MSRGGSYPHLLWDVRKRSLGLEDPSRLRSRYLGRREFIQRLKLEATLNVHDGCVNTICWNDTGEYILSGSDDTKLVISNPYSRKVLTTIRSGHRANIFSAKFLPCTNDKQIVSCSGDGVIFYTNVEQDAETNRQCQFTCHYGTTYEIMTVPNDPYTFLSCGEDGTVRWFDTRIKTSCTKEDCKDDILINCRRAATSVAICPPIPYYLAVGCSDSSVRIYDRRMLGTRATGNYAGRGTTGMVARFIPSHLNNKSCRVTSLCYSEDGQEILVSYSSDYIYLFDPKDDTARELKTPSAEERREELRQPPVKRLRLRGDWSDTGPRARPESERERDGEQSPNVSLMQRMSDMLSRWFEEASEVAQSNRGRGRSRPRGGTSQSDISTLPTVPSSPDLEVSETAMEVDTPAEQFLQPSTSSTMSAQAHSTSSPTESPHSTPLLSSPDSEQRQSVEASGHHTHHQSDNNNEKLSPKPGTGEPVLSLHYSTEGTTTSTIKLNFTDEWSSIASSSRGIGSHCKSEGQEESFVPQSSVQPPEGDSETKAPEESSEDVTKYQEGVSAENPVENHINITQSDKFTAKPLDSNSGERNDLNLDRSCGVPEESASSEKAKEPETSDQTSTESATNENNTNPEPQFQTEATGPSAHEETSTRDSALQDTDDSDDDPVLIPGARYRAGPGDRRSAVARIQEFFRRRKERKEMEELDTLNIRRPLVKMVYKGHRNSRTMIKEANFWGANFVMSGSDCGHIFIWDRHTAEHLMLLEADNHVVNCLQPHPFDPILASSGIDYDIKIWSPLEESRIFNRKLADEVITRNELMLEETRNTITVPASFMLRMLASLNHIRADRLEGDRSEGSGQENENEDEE
Chain of UniProt Q96E09 (Q96E09 whole entry, looked up): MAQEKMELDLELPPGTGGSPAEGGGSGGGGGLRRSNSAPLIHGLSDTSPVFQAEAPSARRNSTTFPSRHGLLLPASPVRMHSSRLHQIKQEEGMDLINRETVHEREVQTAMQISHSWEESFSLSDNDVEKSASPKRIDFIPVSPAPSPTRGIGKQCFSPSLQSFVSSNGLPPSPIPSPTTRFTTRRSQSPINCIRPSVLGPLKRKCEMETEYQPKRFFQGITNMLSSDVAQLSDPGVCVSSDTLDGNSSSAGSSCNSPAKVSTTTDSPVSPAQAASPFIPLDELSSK

log2 fold change, inactive:
EOGT (UniProt Q5NDL2) -0.058
CUEDC2 (UniProt Q9H467) 0.016
DDX5 (UniProt P17844) 0.13
EIF4E2 (UniProt O60573) 0.013
ERLIN1 (UniProt O75477) -0.081
EEF1AKNMT (UniProt Q8N6R0) 0.063
EIF4A1 (UniProt P60842) 0.036
DCTPP1 (UniProt Q9H773) 0.01
DNAJB12 (UniProt Q9NXW2) -0.039
DDX4 (UniProt Q9NQI0) 0.576
EXOC2 (UniProt Q96KP1) 0.07
DMAC1 (UniProt Q96GE9) 0.041
EEA1 (UniProt Q15075) 0
DDX46 (UniProt Q7L014) 0.053
CYP51A1 (UniProt Q16850) -0.09
DCTN1 isoform 4 (UniProt Q14203) 0.04
CWC27 (UniProt Q6UX04) 0.084
DNAJC19 (UniProt Q96DA6) -0.009
DUS2 (UniProt Q9NX74) -0.002
ECH1 (UniProt Q13011) -0.027
DBT (UniProt P11182) -0.041
FAAP100 (UniProt Q0VG06) 0.003
FAM207A (UniProt Q9NSI2) -0.082
EEF1D isoform 2 (UniProt P29692) 0
DNAH11 (UniProt Q96DT5) -0.252
DAB2 (UniProt P98082) 0.107
DYNC1LI2 (UniProt O43237) 0.035
DNAJC7 (UniProt Q99615) 0.02
DLD (UniProt P09622) 0.001
DCAF10 (UniProt Q5QP82) 0.01
DCAF6 isoform 3 (UniProt Q58WW2) 0.035
FAM122A (UniProt Q96E09) 0.095
FAM83D (UniProt Q9H4H8) 0.035
DNAJB1 (UniProt P25685) 0.005
DNTTIP2 (UniProt Q5QJE6) -0.111
CTSL (UniProt P07711) -0.005
CTSV (UniProt O60911) 0.043
EDC3 (UniProt Q96F86) -0.023
EIF3J (UniProt O75822) 0.056

compound: C/C(=N\NC(=O)C1=CC(=CC=C1)S(=O)(=O)N2CCOCC2)/C3=C(C=CC(=C3)Cl)O; experiment: as above
In short: as §1

log2 fold change, inactive:
EOGT (UniProt Q5NDL2) -0.018
CUEDC2 (UniProt Q9H467) -0.023
DDX5 (UniProt P17844) 0.101
EIF4E2 (UniProt O60573) 0.056
ERLIN1 (UniProt O75477) 0.013
EEF1AKNMT (UniProt Q8N6R0) 0.15
EIF4A1 (UniProt P60842) 0.049
DCTPP1 (UniProt Q9H773) -0.07
DNAJB12 (UniProt Q9NXW2) -0.001
DDX4 (UniProt Q9NQI0) -0.071
EXOC2 (UniProt Q96KP1) 0.083
DMAC1 (UniProt Q96GE9) 0.076
EEA1 (UniProt Q15075) -0.016
DDX46 (UniProt Q7L014) 0.23
CYP51A1 (UniProt Q16850) 0.019
DCTN1 isoform 4 (UniProt Q14203) 0.031
CWC27 (UniProt Q6UX04) -0.023
DNAJC19 (UniProt Q96DA6) 0.014
DUS2 (UniProt Q9NX74) -0.022
ECH1 (UniProt Q13011) 0.053
DBT (UniProt P11182) -0.019
FAAP100 (UniProt Q0VG06) 0.019
FAM207A (UniProt Q9NSI2) -0.092
EEF1D isoform 2 (UniProt P29692) 0.031
DNAH11 (UniProt Q96DT5) -0.237
DAB2 (UniProt P98082) 0.112
DYNC1LI2 (UniProt O43237) -0.147
DNAJC7 (UniProt Q99615) 0.065
DLD (UniProt P09622) -0.018
DCAF10 (UniProt Q5QP82) 0.014
DCAF6 isoform 3 (UniProt Q58WW2) 0
FAM122A (UniProt Q96E09) 0.073
FAM83D (UniProt Q9H4H8) 0.027
DNAJB1 (UniProt P25685) 0.017
DNTTIP2 (UniProt Q5QJE6) -0.186
CTSL (UniProt P07711) -0.173
CTSV (UniProt O60911) -0.105
EDC3 (UniProt Q96F86) 0.156
EIF3J (UniProt O75822) -0.004

Reference: the supplement of paper PMC10849652
